Test results taken from PubChem BioAssay AID504847 (National Center for Advancing Translational Sciences (NCATS), 2011).
Hit rate of the full screen: of about 400,000 compounds, about 3,700 (0.93%) were called active. Not shown: some 3% with an inconclusive outcome. The sample holds actives, similar compounds and a random draw of the others, so the mix is not that of the screen. Unmarked numbers belong to inactive results. The call rests on the fitted dose curve; in most records, active means well fitted inhibition curve with a large enough effect; inconclusive means small, poorly fitted or top-dose-only effect, or another doubt; inactive means no such curve, though single readings can be large or run the other way.

Target: Vitamin D3 receptor (Homo sapiens) (UniProt P11473)
Test: Inhibitors of the vitamin D receptor (VDR): qHTS
Conditions: VDR-SRC2-3 peptide fluorescence polarization, 2 h; max response, negative = inhibition: hits give low values
From the text: The vitamin D receptor (VDR) is a ligand-activated transcription factor and is partially responsible for the regulation of the endocrine system. This includes the transcriptional regulation of genes involved in the production of the parathyroid hormone (PTH) and the regulation of the blood calcium level. High levels of PHT can cause hypercalcemia in the case of primary and tertiary hyperparathyroidism. The VDR-mediated gene regulation, activated by its ligand 1,25-dihydroxyvitamin D3 (1,25-(OH)2D3), is governed by the recruitment of coactivators. Our hypothesis is that small molecules, with the ability to inhibit the interaction between VDR and certain coactivators, are able to selectively modulate VDR-mediated transcription. Our long term objective is the application these VDR-coactivator inhibitors to study the role of VDR-coactivator binding for specific VDR regulated genes. Ultimately, these molecules can be developed into new treatments for hypercalcemic hyperparathyroidism. No small molecule or non-peptide inhibitors are known for the VDR-coactivator interaction.
In a collaboration between the University of Wisconsin, Milwaukee and the NIH Chemical Genomics Center (NCGC) a HTS-compatible enzymatic assay was developed. The assay uses fluorescence polarization as its read-out to measure the inhibition between VDR and coregulator peptide SRC2-3 exerted by small molecules. This assay was used to screen the NIH Molecular Libraries Small Molecule Repository (MLSMR).
NIH Chemical Genomics Center [NCGC]
NIH Molecular Libraries Probe Centers Network [MLPCN]
Assay Submitter (PI): Alexander Arnold, University of Wilwaukee
Both solutions are kept at 4 deg C and protected from light and dispensed using a Kalypsys dispenser. Then 23nl of compounds and controls are added with Kalypsys pintool. […] Plate is centrifuged at 1000 RPM for 15 seconds to remove any residual bubbles. The plate is then incubate at ambient room temperature for 2 hours.
On the % scale 0 is the no-effect control and ±100 the full control effect; potency means the concentration at half of the fitted maximal effect.

Sequence of Vitamin D3 receptor (Homo sapiens) (P11473 whole entry, looked up): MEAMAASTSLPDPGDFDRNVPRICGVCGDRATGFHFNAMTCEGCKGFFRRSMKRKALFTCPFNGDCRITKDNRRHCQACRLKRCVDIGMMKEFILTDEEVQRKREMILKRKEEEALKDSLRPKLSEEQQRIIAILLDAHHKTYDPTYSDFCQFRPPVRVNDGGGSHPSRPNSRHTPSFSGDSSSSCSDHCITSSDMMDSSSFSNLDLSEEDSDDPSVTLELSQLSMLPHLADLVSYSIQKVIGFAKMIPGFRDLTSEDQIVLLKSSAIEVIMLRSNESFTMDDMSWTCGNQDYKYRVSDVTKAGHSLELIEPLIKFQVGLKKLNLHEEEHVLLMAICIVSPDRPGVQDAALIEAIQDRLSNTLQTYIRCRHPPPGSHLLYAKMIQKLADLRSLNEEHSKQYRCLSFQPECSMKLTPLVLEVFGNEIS

**Q.** How did the max response, negative = inhibition turn out when `COCCNC(=O)CSc1nc(-c2ccccc2)[nH]c1-c1ccc(C)cc1` was run?
**A.** -12.4%

**Q.** Which max response, negative = inhibition does the source give for `COc1ccc(CNC(=O)COCc2cc(-c3cccs3)on2)cc1OC` here?
**A.** 16.9%

**Q.** With `O=C(/C=C/Sc1ncn[nH]1)c1ccc(Cl)cc1` as the compound, how does the Potency read?
**A.** 39.8 µM (active)

**Q.** `Cc1ccccc1NC(=O)c1c(NC(=O)c2ccccc2F)sc2c1CCC(C)C2` (stereo unspecified) was tested. Which max response, negative = inhibition did it give?
**A.** -12.5%

**Q.** Which max response, negative = inhibition does the source give for `CCN(CC)S(=O)(=O)c1ccc2c(c1)nc(CN(C)C(=O)Nc1ccc(Cl)cc1)n2C` here?
**A.** 11%

**Q.** `CC(=O)c1c(C)n(S(=O)(=O)c2ccc(Cl)cc2)c2ccc(NS(=O)(=O)c3ccc(Cl)cc3)cc12` was tested. Which Potency did it give?
**A.** 79.4 µM (active)

**Q.** `Cc1nc2cnc(N3CCNCC3)nc2n(CCc2ccccc2)c1=O` was tested. Which max response, negative = inhibition did it give?
**A.** -10.9%

**Q.** `O=C(Nc1cccc([N+](=O)[O-])c1)N1CCc2ccccc2C1` was tested. Which max response, negative = inhibition did it give?
**A.** 5.4%

**Q.** For `O=C(Nc1ccccc1)c1nnsc1S(=O)(=O)c1ccc(Cl)cc1`, which Potency is on record?
**A.** 25.1 µM (active)

**Q.** How did the max response, negative = inhibition turn out when `CCCCn1c(=O)c2oc3ccccc3c2n(CC(=O)Nc2ccccc2OC)c1=O` was run?
**A.** 4.96%

**Q.** How did the max response, negative = inhibition turn out when `O=C(Cn1nc(C(F)(F)F)c2c1CCCC2)Nc1ccc(Cl)cc1` was run?
**A.** 4.81%

**Q.** For `Cc1ccc(C2=C/C(=C\c3cccnc3)C(=O)O2)cc1`, which max response, negative = inhibition is on record?
**A.** -0.781%

**Q.** Which max response, negative = inhibition does the source give for `CCOC(=O)c1cnc2c(C)cc(Cl)cc2c1NCCc1ccc(OC)c(OC)c1` here?
**A.** 2.98%

**Q.** Which max response, negative = inhibition does the source give for `Cc1cccn2c(=O)c(/C=C(\C#N)C(N)=O)c(N3CCCCCC3)nc12` here?
**A.** -6.66%

**Q.** For `O=C(O)c1ccccc1/C=N/Nc1ccc(S(=O)(=O)Nc2ccc(Cl)cc2)cc1[N+](=O)[O-]`, which max response, negative = inhibition is on record?
**A.** -16.1%

**Q.** For `CCOc1ccc(NC(=O)c2ncoc2-c2ccco2)cc1`, which max response, negative = inhibition is on record?
**A.** 3.68%

**Q.** For `CCCCC(=O)NCc1ccc(F)cc1`, which Potency is on record?
**A.** 3.16 µM (active)

**Q.** How did the max response, negative = inhibition turn out when `CCNc1ncc2ncc(=O)n(CCc3ccccc3)c2n1` was run?
**A.** -21%

**Q.** With `COc1ccccc1-c1nc(N2CCN(C)CC2)c2ccccc2n1` as the compound, how does the max response, negative = inhibition read?
**A.** -9.82%

**Q.** Which max response, negative = inhibition does the source give for `COc1ccc(-c2nc3nc(C)cc(C)n3c2Nc2c(C)cccc2C)cc1` here?
**A.** -18.2%

**Q.** With `O=C(Nc1ccc2nc(SCC(=O)N3CCc4ccccc43)sc2c1)c1ccccc1F` as the compound, how does the max response, negative = inhibition read?
**A.** 0.401%

**Q.** `C#CCN1C(=O)C(O)(CC(=O)c2cc(OC)ccc2OC)c2ccccc21` (stereo unspecified) was tested. Which max response, negative = inhibition did it give?
**A.** -3.89%

**Q.** `Cc1cc(C(=O)CCl)c(C)n1CC1COc2ccccc2O1` (stereo unspecified) was tested. Which Potency did it give?
**A.** 89.1 µM (active)

**Q.** Which max response, negative = inhibition does the source give for `Cc1ccccc1NC(=O)Cn1cc(C(=O)C2CC2)c2ccccc21` here?
**A.** 8.49%

**Q.** How did the max response, negative = inhibition turn out when `CC1OC(OCC2OC(Oc3c(-c4ccc(O)c(O)c4)oc4cc(O)cc(O)c4c3=O)C(O)C(O)C2O)[C@@H](O)C(O)C1O` (stereo partly specified) was run?
**A.** -0.0788%

**Q.** How did the max response, negative = inhibition turn out when `COc1ccccc1-c1nnc(SCC(N)=O)o1` was run?
**A.** 10.5%

**Q.** Which max response, negative = inhibition does the source give for `O=C(COC(=O)/C=C/c1cn(-c2ccccc2)nc1-c1cccnc1)Nc1ccc(Cl)cc1Cl` here?
**A.** -8.09%

**Q.** Which max response, negative = inhibition does the source give for `O=C(CCCn1c(=O)c2cccn2c2cccnc21)NCc1ccc(F)cc1` here?
**A.** 8.91%

**Q.** `O=C(NCCCO)C(=O)Nc1c2c(nn1-c1ccccc1)CSC2` was tested. Which max response, negative = inhibition did it give?
**A.** 5.32%

**Q.** `COc1ccccc1NC(=O)C(=O)c1cc(C)n(-c2ccccc2F)c1C` was tested. Which max response, negative = inhibition did it give?
**A.** 14.8%

**Q.** How did the max response, negative = inhibition turn out when `CCOCCn1ccc2c(OCC(=O)NCc3ccc(C)cc3)cccc2c1=O` was run?
**A.** 10.6%

**Q.** With `CCOCCCNC(=O)c1cn(CC)c2ccc(S(=O)(=O)N3CCc4ccccc4C3)cc2c1=O` as the compound, how does the max response, negative = inhibition read?
**A.** -6.66%

**Q.** With `COc1cc(-c2cc3n(C)c(C)c(CCC(=O)Nc4ccc(F)cc4)c(=O)n3n2)cc(OC)c1OC` as the compound, how does the max response, negative = inhibition read?
**A.** -2.64%

**Q.** For `COc1ccc(-c2nc3scc(CCNS(=O)(=O)c4cc(F)ccc4OC)n3n2)cc1OC`, which max response, negative = inhibition is on record?
**A.** 0.564%

**Q.** Which max response, negative = inhibition does the source give for `Cc1cc(C)nc(NS(=O)(=O)c2ccc(NC(=O)c3cc(=O)c4ccc(C)c(C)c4o3)cc2)n1` here?
**A.** 19.7%

**Q.** For `O=C1C=C(c2ccc(Cl)cc2)C(=O)N1Nc1ccccc1`, which Potency is on record?
**A.** 22.4 µM (active)

**Q.** For `CC(C)(C)c1ccc(C(=O)Nc2ccc3c(c2)CCCN3C(=O)c2cccs2)cc1`, which max response, negative = inhibition is on record?
**A.** -1.02%

**Q.** How did the max response, negative = inhibition turn out when `O=c1[nH]c(CSc2ncc(-c3ccc(F)cc3)n2Cc2ccco2)nc2ccccc12` was run?
**A.** 7.47%

**Q.** Which max response, negative = inhibition does the source give for `C=CCNC(=O)c1ccc2nc(-c3ccco3)c(-c3ccco3)nc2c1` here?
**A.** -28.3%

**Q.** Which Potency does the source give for `N#Cc1c(N2CCCCC2)nc(N)c2c(N)nc(SCC(=O)O)cc12` here?
**A.** 50.1 µM (active)

**Q.** With `c1ccc(-c2cc3c(NCC4COc5ccccc5O4)ncnc3s2)cc1` (stereo unspecified) as the compound, how does the max response, negative = inhibition read?
**A.** 3.5%

**Q.** How did the max response, negative = inhibition turn out when `CCOc1ccccc1NC(=O)C1=C(C)Nc2ncnn2C1c1ccc(NC(C)=O)cc1` (stereo unspecified) was run?
**A.** 6.42%

**Q.** `Cc1ccc(S(=O)(=O)N2CCOCC2)cc1C(=O)Nc1ccccc1N1CCCC1` was tested. Which max response, negative = inhibition did it give?
**A.** -16.8%

**Q.** `CN1[C@H]2CC(OC(=O)[C@@H](CO)c3ccccc3)C[C@H]1[C@H]1O[C@H]12` (stereo partly specified) was tested. Which max response, negative = inhibition did it give?
**A.** 7.07%

**Q.** How did the Potency turn out when `COC(=O)c1cccc(-n2[nH]nnc2=S)c1` was run?
**A.** 79.4 µM (active)

**Q.** How did the max response, negative = inhibition turn out when `O=S(=O)(c1cccc(C(F)(F)F)c1)N1CCN(c2nc(-c3cccs3)nc3ccccc23)CC1` was run?
**A.** 3.96%
